SMILES strings stand for the structures. Screen size: about 39,000 compounds; about 1,500 (3.8%) were called active. The sample as a whole holds a higher share of actives than the screen did.

This assay has as its system HSkMC (human skeletal muscle cells). Kind of assay: cytotoxicity call (relative viability < 0.9). The conditions noted are these: 10 µM.
With `CCCNC(=O)C[C@H]1CC[C@H]2[C@@H](COc3ccc(NC(=O)Nc4ccc(C#N)cc4)cc3C(=O)N2C)O1`, the cytotoxicity call is “inactive”. In the case of `CC(=O)N[C@@H](Cc1ccccc1)C(=O)NN`, the cytotoxicity call was “inactive”. Under `Cc1ccc(S(=O)(=O)Nc2ccc3c(c2)C(=O)N([C@H](C)CO)C[C@H](C)[C@@H](CN(C)Cc2ccncc2)OCCCC[C@H](C)O3)cc1` stands “inactive”. Under `COCCNC(=O)C[C@H]1CC[C@H]2[C@@H](COC[C@@H](O)CN2C(=O)Nc2ccc3c(c2)OCO3)O1` stands “inactive”. For the compound `C[C@@H]1CN([C@@H](C)CO)C(=O)Cc2cc(NC(=O)Nc3ccccc3)ccc2O[C@@H]1CN(C)C(=O)Nc1ccc(C(F)(F)F)cc1`, the cytotoxicity call is “inactive”.

In the case of `O=C(O)CNC(=O)c1[nH]nc2ccccc12`, the cytotoxicity call is “inactive”. Under `COc1ccc(CN(C)C[C@@H]2OCCCC[C@@H](C)Oc3ccc(NC(=O)Nc4cccc5ccccc45)cc3C(=O)N([C@H](C)CO)C[C@@H]2C)cc1` stands “inactive”; under `C[C@@H]1CN([C@H](C)CO)C(=O)c2c(c3ccccc3n2C)-c2ccccc2CO[C@@H]1CN(C)Cc1ccccc1C(F)(F)F`, “active”; under `CCc1c(C)c2cc3c(-c4ccccc4)coc3cc2oc1=O`, “inactive”.

Take `COc1ccc(S(=O)(=O)Nc2ccc3c(c2)C(=O)N([C@H](C)CO)C[C@@H](C)[C@H](CN(C)Cc2ccc(-c4ccccc4)cc2)O3)cc1`: the cytotoxicity call was “inactive”.

For `CN(C)C(=O)C[C@@H]1CC[C@@H]2[C@H](COC[C@H](O)CN2S(=O)(=O)c2ccc(Oc3ccccc3)cc2)O1`, the cytotoxicity call was “inactive”. Under `C[C@@H]1CN([C@H](C)CO)C(=O)CCCn2cc(nn2)CO[C@@H]1CN(C)S(=O)(=O)c1ccc(Cl)cc1` stands “inactive”; under `COc1cccc(CN2C[C@@H](C)[C@H](OC)CN(C)C(=O)c3cc(NS(=O)(=O)c4cn(C)cn4)ccc3OC[C@H]2C)c1`, “inactive”; under `C[C@@H]1CN([C@H](C)CO)C(=O)Cc2cc(NS(=O)(=O)c3ccccc3)ccc2O[C@@H]1CN(C)Cc1ccc(C(=O)O)cc1`, “inactive”. Under `COCC#Cc1ccc2c(c1)O[C@@H](CN(C)C(=O)CN(C)C)[C@H](C)CN([C@@H](C)CO)S2(=O)=O` stands “inactive”; under `C[C@@H]1CCCCO[C@H](CN(C)S(=O)(=O)c2ccccc2)[C@H](C)CN([C@@H](C)CO)C(=O)c2cc(NC(=O)Nc3cccc4ccccc34)ccc2O1`, “inactive”; under `O=C1[C@@H]2[C@@H](C(=O)N1CCO)[C@@H]1C=C[C@@H]2C1`, “inactive”. Under `O=C(C[C@H]1C[C@H]2c3cc(NC(=O)Nc4ccc(C(F)(F)F)cc4)ccc3O[C@H]2[C@@H](CO)O1)NCCc1ccccc1` stands “inactive”; under `C[C@H](CO)N1C[C@H](C)[C@H](CN(C)Cc2ccccc2)Oc2ncc(-c3cccc(C(F)(F)F)c3)cc2C1=O`, “inactive”.

In the case of `O=C(C[C@@H]1CC=CC[C@@H](NC(=O)OCC2c3ccccc3-c3ccccc32)C(=O)OC[C@H](Cc2ccccc2)NC1=O)N[C@H](CO)Cc1ccccc1`, the cytotoxicity call is “inactive”. On to `N=C(N)N/N=C1\CCc2c(C(=N)N)cccc21`, for which the cytotoxicity call is “active”.

The values are drawn from the antibiotic and cytotoxicity screens of Wong et al. (2023).
